Screens (PubChem)
RGS4 inhibitor: inhibitors of human regulator of G protein signaling 4; AID 504845; Transcreener GDP fluorescence polarization, RGS4-accelerated GTP hydrolysis; 0.039% of 390,000 active; Potency, µM (doses to about 114 µM), actives largely listed as inhibitors; active means well fitted inhibition curve with a large enough effect; inconclusive means small, poorly fitted or top-dose-only effect; inactive means no such curve, though single readings can be large or run the other way; further: nearly all actives have a fitted effect of over 75% in size
Target sequence (P49798 whole entry, looked up): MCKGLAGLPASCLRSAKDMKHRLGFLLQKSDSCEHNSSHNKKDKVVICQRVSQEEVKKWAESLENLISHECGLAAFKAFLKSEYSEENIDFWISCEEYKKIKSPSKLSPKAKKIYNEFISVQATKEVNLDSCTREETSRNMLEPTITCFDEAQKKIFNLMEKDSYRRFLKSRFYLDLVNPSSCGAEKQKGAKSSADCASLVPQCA
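MLSMR compounds (23 nl, pin-transferred) preincubated 10 min at room temperature with a 500nM (2x) first reagent, then RGS4 at 900nM (2x) plus Transcreener GDP mix added; fluorescence polarization (620/688 nm) read before and after 90 min at 30 °C.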
LDHA block: LDHA (human) enzyme inhibition. P00338. purified LDHA, NADH/diaphorase-resazurin fluorescence; stronger effect = lower value. activity change, % (values are at about 110 or 230 µM). 0.15% of 480,000 active; in the data active means activity change below about -30%; inconclusive means mostly about -25% to -30%
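Human LDH5 (2 nM) was incubated with 0.06 mM NADH and 0.2 mM pyruvate for 5 min at room temperature in Tris pH 7.4. Remaining NADH was coupled through diaphorase/resazurin, and resorufin fluorescence was read at 0 and 20 min.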
pAkt inh: Akt phosphorylation inhibition | 0.32% of 360,000 active | activity change, % for hits at 50 µM | AID 651550 | Neuro2A IGF-stimulated pAkt S473 HTRF, 20 min; stronger effect = lower value; in the data active means activity change below about -80%; inconclusive means mostly about -51% to -80%
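Neuro2A cells in DMEM with 0.5% FBS, overnight at 37 deg C, given compound at single 50 µM final, then IGF (6 nM final) for 20 min at 37 deg C. Lysed; phospho-Akt Ser473 by HTRF after 24 h, 665/615 ratio.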
DRD3 agonist: agonists of human D3 dopamine receptor; D3R DiscoveRx beta-arrestin cells, luminescence, 90 min; 0.58% of 410,000 active; P35462; AID 652048; max activation, %; in the data active means max activation above about 30%
Target sequence (P35462 whole entry, looked up): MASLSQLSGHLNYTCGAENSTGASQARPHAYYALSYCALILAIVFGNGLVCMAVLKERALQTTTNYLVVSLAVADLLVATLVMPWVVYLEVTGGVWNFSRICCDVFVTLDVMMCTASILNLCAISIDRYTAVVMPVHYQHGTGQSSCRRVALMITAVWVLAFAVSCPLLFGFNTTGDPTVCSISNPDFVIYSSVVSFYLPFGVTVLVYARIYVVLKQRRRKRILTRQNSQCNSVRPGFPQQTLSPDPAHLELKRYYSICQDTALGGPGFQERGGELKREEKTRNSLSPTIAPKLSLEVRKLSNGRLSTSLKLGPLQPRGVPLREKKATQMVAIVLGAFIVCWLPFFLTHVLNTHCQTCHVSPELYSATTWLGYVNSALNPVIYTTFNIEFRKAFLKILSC
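Agonist-mode cell screen: cells plated at 1500/well and incubated overnight at 37 °C, then exposed to library compounds for 90 min at 37 °C. Detection reagent was added for 30–60 min at room temperature, and luminescence was read.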
PI4K2A block: inhibitors of human PI4K2A; Q9BTU6; purified PI4K2A, ADP-Glo luminescence, 1 h; stronger effect = lower value; activity change, negative = inhibition, % at 76.9 µM; 0.13% of 420,000 active; AID 1346378; in the data active means activity change below about -50%; inconclusive means mostly about -30% to -49%
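Compounds are screened against recombinant PI4K2A using PI as substrate and ATP, the latter dispensed at 300 microM. Reactions run one hour at ambient temperature before ADP-Glo detection; full inhibition defined by wells lacking enzyme.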
DRD3 antagonist: blocks the human D3 dopamine receptor | D3R cells, DiscoveRx beta-arrestin luminescence, antagonist mode; stronger effect = lower value | max response, negative = inhibition, % | 2.5% of 360,000 active | AID 652054; in the data active means max response below about -50%; inconclusive means no clear call, values can overlap the other calls
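Cells expressing the human receptor were seeded at 1500 cells/well, incubated overnight at 37 degrees C in 5% CO2, then exposed to library compounds with dopamine controls for 90 minutes at 37 degrees C before luminescent detection.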
Numbers stand for hits; ! = not active in a repeat; [ ] = another dose, or the depositor's remark. In the library only some 2.8% were active in any assay of this set; here they are far more common.

`Cc1ccccc1CN1CCN(C(=O)c2ccc3ccccc3n2)CC1` gave LDHA block inactive.
`S=C1NC2(CCCCC2)NN1c1ccc(Cl)cc1` gave LDHA block inactive.
For Cc1ccccc1CN1CCN(S(=O)(=O)c2ccc(F)cc2)CC1 the results were RGS4 inhibitor inactive, LDHA block inconclusive, pAkt inh inactive, DRD3 agonist inactive, PI4K2A block inactive and DRD3 antagonist -78.
`COc1ccc(-n2cnnc2SCc2cnc(-c3ccccc3)s2)cc1` gave RGS4 inhibitor inactive, LDHA block inactive, pAkt inh inactive, DRD3 agonist inactive, PI4K2A block inactive and DRD3 antagonist -56.1.
Screening Fc1ccc(-c2csc3ncnc(N4CCN(c5ccccc5)CC4)c23)cc1 returned RGS4 inhibitor inactive, LDHA block inactive, pAkt inh inactive, DRD3 agonist inactive, PI4K2A block inactive and DRD3 antagonist inactive.
For CCN(CC)C(=S)SCc1nc2ccccc2s1 the results were LDHA block inactive.
O=S(=O)(Nc1nc2ccccc2nc1NCc1ccc(Cl)cc1)c1cccs1 was read as LDHA block inactive.
Screening COc1ccc(/C=C/c2ccc3ccccc3n2)cc1O returned LDHA block inactive.
For COc1cc(C(CCN2CCN(c3ccccc3)CC2)c2c(OC)cc(OC)c3c(C)cc(=O)oc23)cc(OC)c1OC (centres undefined) the results were RGS4 inhibitor inactive, LDHA block inactive, pAkt inh inactive, DRD3 agonist inactive, PI4K2A block inactive and DRD3 antagonist -121.
Screening COc1ccc(-c2nc(S(=O)(=O)c3ccccc3)c(NCCCN3CCOCC3)o2)cc1 returned RGS4 inhibitor inactive, LDHA block inactive, pAkt inh inactive, DRD3 agonist inactive, PI4K2A block inactive and DRD3 antagonist -57.
O=C(NC1CCCCCCC1)c1ccc(S(=O)(=O)N2CCCC2)cc1 was read as RGS4 inhibitor inactive, LDHA block inactive, pAkt inh inactive, DRD3 agonist inactive, PI4K2A block inactive and DRD3 antagonist -53.
`CC1=NN(c2ccccc2)C(=O)C1N=Nc1ccc(N)cc1` (centres undefined) gave RGS4 inhibitor inactive[11.4 µM], LDHA block inactive, pAkt inh inactive, DRD3 agonist inactive, PI4K2A block inconclusive and DRD3 antagonist -59.7.
For COc1ccc(OC)c(CN2CCN(S(=O)(=O)c3ccccc3)CC2)c1 the results were RGS4 inhibitor inactive, LDHA block inactive, pAkt inh inactive, DRD3 agonist inactive, PI4K2A block inactive and DRD3 antagonist inactive.
Screening Cc1nc(N)sc1-c1csc(Nc2ccccc2)n1 returned RGS4 inhibitor inactive, LDHA block inactive, pAkt inh inactive, DRD3 agonist inactive, PI4K2A block inactive and DRD3 antagonist -56.
For CC1=NN(c2ccc(Cl)cc2)C(=O)C1 the results were RGS4 inhibitor inactive, LDHA block inactive, pAkt inh inactive, DRD3 agonist inactive, PI4K2A block inconclusive and DRD3 antagonist inactive.
O=S(=O)(Nc1nc2ccccc2nc1N1CCCCCC1)c1ccc(Cl)cc1 was read as LDHA block inactive.
Screening COc1ccc(S(=O)(=O)N2CCOCC2)cc1NC(=O)c1ccc2c(c1)OCO2 returned RGS4 inhibitor inactive, LDHA block inactive, pAkt inh inactive, DRD3 agonist 53.5, PI4K2A block inactive and DRD3 antagonist inactive.
Cn1nnc(NC(=O)c2ccco2)n1 was read as RGS4 inhibitor inactive, LDHA block inactive, pAkt inh inactive, DRD3 agonist inactive, PI4K2A block inactive and DRD3 antagonist inactive.
`NC(=O)c1c(NC(=O)COC(=O)CSc2nnc(-c3ccc(Cl)cc3)o2)sc2c1CCC2` gave RGS4 inhibitor inactive, LDHA block inactive, pAkt inh -104%, DRD3 agonist inactive, PI4K2A block inactive and DRD3 antagonist inactive.
CCOc1ccccc1C(=O)N1CCN(c2cccc(Cl)c2)CC1 was read as RGS4 inhibitor inactive, LDHA block inactive, pAkt inh inactive, DRD3 agonist inactive, PI4K2A block inactive and DRD3 antagonist inactive.
Screening Fc1ccc(CN2CCCCCCC2)cc1F returned RGS4 inhibitor inactive, LDHA block inconclusive, pAkt inh inactive, DRD3 agonist inactive, PI4K2A block inactive and DRD3 antagonist -65.0.
`O=C(CCN1CCOCC1)Nc1ccc(F)cc1` gave RGS4 inhibitor inactive, LDHA block inactive, pAkt inh inactive, DRD3 agonist inactive, PI4K2A block inactive and DRD3 antagonist inactive.
For OCCNCCOc1ccccc1F the results were RGS4 inhibitor inactive, LDHA block inactive, pAkt inh -107.3%, DRD3 agonist inactive, PI4K2A block inactive and DRD3 antagonist inactive.
For Cc1cccc(N2C(=O)CC(c3c[nH]c4ccccc34)C2=O)c1 (centres undefined) the results were LDHA block inactive.
Screening CC(=O)Nc1c(C)noc1/C=C\c1ccc(C)c(S(=O)(=O)Nc2c(C)cccc2C)c1 returned LDHA block inactive.
Screening O=C(N/N=C/c1ccncc1)c1sc2ccccc2c1Cl returned RGS4 inhibitor inactive, LDHA block inactive, DRD3 agonist inactive, PI4K2A block inactive and DRD3 antagonist inactive.
For CCN(Cc1ccccc1)C(=O)C1CCN(Cc2ccc(OC)c(OC)c2OC)CC1 the results were RGS4 inhibitor inactive, LDHA block inactive, pAkt inh inactive, DRD3 agonist inactive, PI4K2A block inactive and DRD3 antagonist -51.
`Cc1ccc(NC(=O)CN(C)C(=O)COc2cc(F)ccc2[N+](=O)[O-])cc1` gave RGS4 inhibitor inactive, LDHA block inactive, pAkt inh inactive, DRD3 agonist inactive, PI4K2A block inactive and DRD3 antagonist -53.1.
`O=C(Nc1ccccc1C(=O)O)c1ccc(Br)c(S(=O)(=O)NCc2ccccc2)c1` gave RGS4 inhibitor inactive, LDHA block inactive, pAkt inh inactive, DRD3 agonist 39, PI4K2A block inactive and DRD3 antagonist inactive.
For CCSc1n[nH]c(=S)s1 the results were RGS4 inhibitor inactive, LDHA block inactive, pAkt inh inactive, DRD3 agonist inactive, PI4K2A block inactive and DRD3 antagonist inconclusive.
CCN1CCN(Cc2ccc(NC(=O)c3cc(NC(=O)C(=O)c4c[nH]c5ccccc45)cc(OC)c3)cc2C(F)(F)F)CC1 was read as RGS4 inhibitor inactive, LDHA block inactive, pAkt inh inactive, DRD3 agonist inactive, PI4K2A block inactive and DRD3 antagonist -54.
`Cn1nc(C(=O)N2CCN(Cc3cccc4ccccc34)CC2)c2ccccc2c1=O` gave LDHA block inactive.
COc1ccccc1NC(=O)N1CCC(CCc2ccc(C)cc2)CC1 was read as LDHA block inactive.
